Luciferase inh – Firefly luciferase inhibition profiling of diverse chemical library using quantitative high-throughput screening; 2.5% of 76,000 active; Luciferin 4-monooxygenase (Photinus pyralis), P08659; purified P. pyralis luciferase, luminescence, biochemical; Potency, µM (highest dose often 115 µM), most hits filed as inhibitors; further: nearly all actives have a fitted effect of over 65% in size
Target sequence (P08659 whole entry, looked up): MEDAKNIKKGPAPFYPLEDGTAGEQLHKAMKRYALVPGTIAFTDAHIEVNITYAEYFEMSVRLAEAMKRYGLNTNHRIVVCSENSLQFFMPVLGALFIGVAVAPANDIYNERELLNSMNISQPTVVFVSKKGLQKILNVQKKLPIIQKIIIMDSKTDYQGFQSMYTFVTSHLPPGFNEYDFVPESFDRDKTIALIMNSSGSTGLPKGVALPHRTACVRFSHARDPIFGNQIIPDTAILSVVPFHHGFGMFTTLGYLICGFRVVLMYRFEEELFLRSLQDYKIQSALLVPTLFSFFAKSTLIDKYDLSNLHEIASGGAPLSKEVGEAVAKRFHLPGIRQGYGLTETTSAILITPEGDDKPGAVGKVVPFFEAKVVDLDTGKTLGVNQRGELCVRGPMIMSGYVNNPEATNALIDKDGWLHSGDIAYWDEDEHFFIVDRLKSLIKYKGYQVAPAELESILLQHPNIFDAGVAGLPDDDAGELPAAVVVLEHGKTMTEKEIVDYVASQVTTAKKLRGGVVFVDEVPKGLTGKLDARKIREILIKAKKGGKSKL
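Luminescence read by CCD imager after adding enzyme (10nM final) to wells holding compound, titrated in qHTS. Substrates 10uM each D-luciferin and ATP; buffer 50mM Tris acetate pH 7.5, 10mM Mg acetate, Tween-20, BSA.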
GPT2 inh – Primary qHTS assay for inhibitors of Glutamate pyruvate transaminase 2 (GPT2). Alanine aminotransferase 2 (Homo sapiens), Q8TD30. 0.25% of 100,000 active. Potency, µM (doses to about 57.7 µM), without a hit: at the highest dose activity change, negative = inhibition, hits mostly inhibitors. Recombinant GPT2, coupled pyruvate oxidase/HRP Amplex Red fluorescence; further: nearly all actives have a fitted effect of over 60% in size
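Inhibition is scored from Amplex Red fluorescence generated when pyruvate oxidase and HRP act on pyruvate released by GPT2. Reactions contain 10ng/uL enzyme, 250uM a-KG and 2mM L-alanine and run 30 min at room temperature.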
HEK cytotox – Cytotoxic Profiling in HEK 293 Cell Line of Diverse Libraries Using Quantitative High-Throughput Screening; Potency, µM (top dose mostly 115 µM), for the others: at the highest dose activity change, negative = cytotoxicity, actives largely listed as inhibitors; AID 1345083, 2018; 6.6% of 94,000 active; HEK 293 viability, ATP luminescence (CellTiter-Glo), 48-72 h; further: nearly all actives have a fitted effect of over 60% in size
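Cells seeded first (HEK 293, 250 cells/well), then compound added by pintool. Incubation ran 48 or 72 hr at 37 degree Celsius. CellTiter-Glo was added and luminescence imaged after 10 min at room temperature.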
3T3 cytotox – Cytotoxic Profiling in NIH 3T3 Cell Line of Diverse Libraries Using Quantitative High-Throughput Screening | Potency, µM (doses to about 96.7 µM), inactives show top-dose activity change, negative = cytotoxicity, hits mostly inhibitors | AID 1345082, 2018 | NIH 3T3 viability, CellTiter-Glo ATP luminescence, 48-72 h | 4.3% of 94,000 active; further: nearly all actives have a fitted effect of over 55% in size
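Luminescent ATP readout (CellTiter-Glo, 10 min RT) after 48 or 72 hr compound exposure of NIH 3T3 cells seeded at 400 cells/well in 1536-well format; quantitative HTS.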
NPR1 antag – Natriuretic polypeptide receptor (hNpr1) antagonism - Primary qHTS. Atrial natriuretic peptide receptor 1 (Homo sapiens), P16066. HEK293 hNpr1 GloSensor cGMP, ANP-stimulated luminescence. Potency, µM (series often up to 46.3 µM), for the others: top-dose activity change, negative = inhibition, usual class: inhibitors. 1.6% of 76,000 active; calls by dose curve; further: nearly all actives have a fitted effect of over 60% in size
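HEK293 cells stably expressing human Npr1 and cGMP GloSensor pGS-40F, loaded 2 h with 2% GloSensor reagent, given compound 30 min at room temperature. Luminescence read before and 20 min after 0.1 nM hNppA.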
An asterisk follows results filed as active; i = inactive; ? = inconclusive; . = no result shown; [ ] = remark or other dose. Sampled rows, rich in hits. Any-hit rate of the full collection: about 10%. Unless noted, the call rests on the fitted dose curve; in most records, active means well fitted curve in the direction sought with a large enough effect; inconclusive means small, poorly fitted or top-dose-only effect, or another doubt; inactive means no such curve, though single readings can be large; an effect the other way counts as inactive or inconclusive. On the % scale 0 is the no-effect control and ±100 the full control effect; potency means the concentration at half of the fitted maximal effect.

SMILES	Luciferase inh	GPT2 inh	HEK cytotox	3T3 cytotox	NPR1 antag
COC1=CC(=O)C=C(C)C12Oc1c(Cl)c(OC)cc(OC)c1C2=O (stereo not drawn)	.	i	.	.	.
CC#CCn1cc2c3c(cccc31)[C@H](CC(C)C)N[C@H](C(=O)NCCC)C2	i	0.6%[88.5 µM]	56.2µM*	39.8µM*	-5.4%[70.6 µM]
COc1ccc(NC(=O)NCC2CCOCC2)cc1F	i	i	-0.7%	i	4.8%
COc1cccc(N2C(=O)NC(=NC3CCCCC3)C23CCCN(CCC(C)C)C3)c1 (stereo not drawn)	.	-0.1%	39.8µM*	?	.
O=C(NCc1ccccc1)C1=NO[C@@H]2CN(Cc3cccc(F)c3)C[C@H]12	i	i	44.7µM*	?	0.3%[70.6 µM]
CCc1ccc(CN2CCCC23Cc2ccccc2CNC3=O)cc1 (stereo not drawn)	.	i	89.1µM*	?	.
Cc1cccc(-c2noc([C@@H]3Cc4nc[nH]c4CN3C(=O)Nc3cccc(F)c3)n2)c1	63.1µM*	0.2%[88.5 µM]	70.8µM*	35.5µM*	?
O=C(Nc1cnc(-c2cccc(Cl)c2)nc1)c1ccccc1F	1µM*	2.6%	-2.3%	3.8%	-15.3%
CCn1nccc1C(=O)N1CCCC(n2cc(-c3nc(-c4ccccc4)no3)nn2)C1 (stereo not drawn)	?	2.0%	?	-28.7%	12.6µM*
Cc1ccc(-c2nnc(C3CN(C(=O)c4cnc(C)cn4)CC34CCOCC4)o2)cc1 (stereo not drawn)	i	i	-1.4%	i	-2.5%
O=C(CC1CCCCC1)NC1CCN(C(=O)N2CC3CC(C2)[C@H]2CCCC(=O)N2C3)CC1 (stereo partly drawn)	i	-3.3%	21.4%	i	6.5%
O=C(NCc1ccc(Cl)cc1)C1CCN(c2nccc(Nc3ccccc3F)n2)CC1	.	4.0%	17.8µM*	28.2µM*	.
CC1(Cc2ccc3c(c2)OCO3)CCCN(C(=O)N2CCOCC2)C1 (stereo not drawn)	i	-2.2%	-28.6%	-17.2%	-6.8%
Fc1ccc2c(c1)nc1n2[C@@H](CNC2CCC2)COC1	i	i	?	70.8µM*	2.0%[70.6 µM]
COc1cccc(Nc2cc3c(cn2)CN(Cc2ccncc2)CCN3)c1	?	1.6%[88.5 µM]	?	?	-25.3%[70.6 µM]
COc1cccc(-c2ccc(CN3CCCC(NC(=O)c4ccccc4)C3)cc2)c1 (stereo not drawn)	.	i	22.4µM*	39.8µM*	.
O=C(Nc1ccc(F)cc1F)c1cnc(-c2ccc(F)cc2)nc1-c1ccncc1	i	i	-22.2%	-14.7%	-17.5%
O=C(NCc1ccccn1)c1ccc2c(c1)N(C(=O)c1ccc(F)cc1)CC2	i	-8.6%	-4.1%	-8.6%	-1.9%
O=C(NCC(F)(F)F)c1cc(C2CC2)nc2c1c(C1CCCN1)nn2-c1ccccc1 (stereo not drawn)	.	i	?	22.4µM*	.
O=C(Nc1ccc2c(c1)OCCO2)N1CCCC1Cc1noc(Cc2ccccc2)n1 (stereo not drawn)	.	i	-23.4%	?	.
CN(C(=O)Nc1ccc(Cl)cc1)C1CCCc2ccccc21 (stereo not drawn)	28.2µM*	i	89.1µM*	?	-6.5%[70.6 µM]
COc1cc(F)ccc1-c1cc(-c2c(C)noc2C)c2cncn2c1	i	-8.2%[88.5 µM]	63.1µM*	?	1.9%[70.6 µM]
Cc1ccc(-c2ncc(NC(=O)c3ccc(F)c(F)c3)cn2)cc1	i	i	8.5%	i	4.9%
CNC(=O)[C@@H]1CN(C(=O)c2cccc(OC(F)(F)F)c2)C[C@H]1CO	i	0.9%	-7.7%	2.5%	5.6%
COC1=C(OC)C(=O)c2ccccc2C1=O	.	2.82µM*	.	.	.
SMILES	Luciferase inh	GPT2 inh	HEK cytotox	3T3 cytotox	NPR1 antag
O=C1N(Cc2ccccn2)C[C@H]2CN(Cc3ccc(C(F)(F)F)cc3)CCN12	i	0.9%[88.5 µM]	?	?	?
COc1cncc(Nc2ncc(-c3ccccc3OC)c3c2OCC3)c1	i	-13.9%[88.5 µM]	?	70.8µM*	-4.2%[70.6 µM]
O=C(c1ccccc1Cl)N1CCN(c2cc(-c3ccccc3)[nH]n2)CC1	i	?	20µM*	?	-12.9%
Cc1cccc(-c2cccc(CN3CCCC(C(=O)NCC(F)F)C3)c2)c1 (stereo not drawn)	.	2.7%	?	?	.
CCC(CC)CN1C[C@]23C=C[C@H](O2)C(C(=O)N2CC(n4nc(C)cc4C)C2)C3C1=O (stereo partly drawn)	i	i	-0.6%	-1.1%	-0.4%
COc1ccc(NC2CCCN(C(=O)c3ccc(S(N)(=O)=O)cc3)C2)cc1 (stereo not drawn)	i	i	-1.7%	-1.2%	-1.1%
COc1cccc(-c2cnc([C@@H]3COCCN3C3CCOCC3)[nH]2)c1	i	0.2%[88.5 µM]	-7.7%[172 µM]	-2.6%[138 µM]	-0.2%[70.6 µM]
CC1=C[C@@H](CNC(=O)CCC(=O)O)[C@H](C(C)C)C[C@H]1Cc1nc2c(C)cccc2[nH]1	i	2.0%[88.5 µM]	?	-1.8%[174 µM]	-1.8%[70.6 µM]
COc1ccccc1NC(=O)N1C[C@@H]2C[C@H](C1)c1c(-c3ccc(NC(C)=O)cc3)ccc(=O)n1C2	i	i	-3.2%	-12.3%	-3.5%
O=C1[C@@H]2C[C@@H](CN2Cc2ccc(Cl)cc2)Oc2ccccc2N1Cc1ccccc1	i	4.0%[88.5 µM]	63.1µM*	31.6µM*	?
Cc1nnc(-c2cc(-c3ccsc3)ccn2)n1-c1ccccc1	i	i	?	?	-8.1%[70.6 µM]
COc1cc(OC)cc(OCc2nc3c(n2Cc2ccccc2)C(=O)N(Cc2ccccc2F)CCN3)c1	i	-8.7%	31.6µM*	?	-20.8%
O=C(c1ccncc1)N1CCC(Oc2ccccc2-c2nc(-c3ccccc3)no2)C1 (stereo not drawn)	?	i	39.8µM*	?	0.9%
CN1C[C@H](C(=O)NCCOc2ccccc2)C[C@H]1c1cccc(C(F)(F)F)c1	i	-19.1%[88.5 µM]	100µM*	?	-15.9%[70.6 µM]
CC(C)CNC(=O)c1cc(-c2ccccc2F)cc2c1OCCN2Cc1cccnc1	i	-14.4%[88.5 µM]	50.1µM*	44.7µM*	-23.9%[70.6 µM]
Cc1cc(Cl)ccc1OCCN1CCN(CC2(O)CCCNC2)CC1 (stereo not drawn)	i	i	12.6µM*	22.4µM*	6.2%
